# Assay outcomes as filed in PubChem.
# Rows were chosen to be rich in hits. Some 2.3% of all compounds tested hit in one or more screens of this group.
# MEKK2 mut-MEK5: MEK5 binding signal on mutant MEKK2 PB1, primary screen, biochemical, multiplex bead flow cytometry, Alexa488-MEK5. 290,000 tested, 0.35% active. AID 1530, 2009. percent response, % at 10 µM. Alexa488-MEK5 binding to MEKK2 mutant; in the data active = percent response above about 24%, passing the limit was not always enough
# UBC13 inh: UBC13 polyubiquitin chain formation inhibitors, primary screen, biochemical, TR-FRET, uHTS; inhibition, % at 20 µM; 330,000 tested, 0.47% active; in the data active = inhibition above about 45%, passing the limit was not always enough
# MEKK2 WT-MEK5: modulators of MEK5 binding to wildtype MEKK2, primary screen, biochemical, multiplex bead flow cytometry, Alexa488-MEK5. Mitogen-activated protein kinase kinase kinase 2 (Homo sapiens), Q9Y2U5. Alexa488-MEK5 binding to MEKK2 WT; actives lie on both sides. binding response (% of control), % at 10 µM. 290,000 tested, 1.1% active. AID 1531, 2009; in the data active = binding response below about 67% or above about 130%
# MEKK3 PB1 HTS: modulators of MEKK3-MEK5 PB1 binding, primary screen, biochemical, wildtype MEKK3, multiplex bead flow cytometry, Alexa488-MEK5. Mitogen-activated protein kinase kinase kinase 3 (Homo sapiens), Q99759. bead-based flow cytometry, Alexa488-MEK5 binding to MEKK3; actives lie on both sides; 0 = blocked by unlabeled MEK5, 100 = vehicle. binding response (% of control), % at 10 µM. 290,000 tested, 1.4% active. AID 1529, 2009;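 active = binding response more than 3 SD above or below the average of its plate-row segment, actives on both sides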;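 note: Alexa488 bead fluorescence after subtracting the streptavidin-only scavenger bead signal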
# Target sequence (Q99759 whole entry, looked up): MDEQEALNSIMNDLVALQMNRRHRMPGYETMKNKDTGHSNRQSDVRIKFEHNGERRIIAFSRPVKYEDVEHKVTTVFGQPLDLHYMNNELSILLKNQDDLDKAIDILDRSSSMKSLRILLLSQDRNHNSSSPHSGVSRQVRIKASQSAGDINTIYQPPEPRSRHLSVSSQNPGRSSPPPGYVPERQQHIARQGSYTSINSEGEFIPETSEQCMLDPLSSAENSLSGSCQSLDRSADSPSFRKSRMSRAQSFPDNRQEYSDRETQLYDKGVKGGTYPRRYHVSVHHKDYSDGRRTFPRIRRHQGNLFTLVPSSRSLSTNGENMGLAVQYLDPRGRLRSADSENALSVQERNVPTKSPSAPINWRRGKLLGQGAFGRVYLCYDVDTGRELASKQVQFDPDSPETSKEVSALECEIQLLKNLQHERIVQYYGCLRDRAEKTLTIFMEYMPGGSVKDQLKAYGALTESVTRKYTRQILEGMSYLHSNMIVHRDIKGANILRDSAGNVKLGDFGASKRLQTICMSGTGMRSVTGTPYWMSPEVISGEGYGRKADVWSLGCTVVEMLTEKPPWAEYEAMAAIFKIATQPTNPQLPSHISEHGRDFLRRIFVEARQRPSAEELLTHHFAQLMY
# MEKK2wt confirm: modulators of MEK5 binding to wildtype MEKK2, confirmation, biochemical, single concentration, multiplex bead flow cytometry; shares compounds with MEKK3 PB1 HTS; Alexa488-MEK5 binding to MEKK2 WT; actives lie on both sides; binding response (% of control), % at 10 µM; 5,900 tested, 2.4% active; AID 1892, 2009; in the data active = binding response below about 16% or above about 210%; inactive = in between
# MEKK2mut confirm: mutant MEKK2 PB1-MEK5 binding signal retest – biochemical, single concentration, multiplex bead flow cytometry, confirmation; Alexa488-MEK5 binding to MEKK2 mutant; 5,900 tested, 2% active; shares compounds with MEKK3 PB1 HTS; percent response, % at 10 µM; in the data active = percent response mostly above about 71%, no sharp cut-off; inactive = mostly below about 38%;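 note: higher means compound restores mutant binding toward wildtype level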
# MEKK3 confirm: MEKK3 wild-type PB1 binding to MEK5, inhibitors, confirmation, biochemical, bead multiplex flow cytometry, single concentration, wildtype | shares compounds with MEKK3 PB1 HTS | Alexa488-MEK5 binding to MEKK3; hits give low values | binding response (% of control), % at 10 µM | 5,900 tested, 1.8% active;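 active = binding response below 72% of control, or above a set upper limit, though filed actives all read lower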;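 note: 100% = DMSO only wells and 0% = binding blocked by excess unlabeled MEK5; lower values mean stronger disruption of MEK5 binding to MEKK3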
# Starred values were filed as active, the others as inactive; / = not tested or not shown; [ ] = remark or other dose.
SMILES,MEKK2 mut-MEK5,UBC13 inh,MEKK2 WT-MEK5,MEKK3 PB1 HTS,MEKK2wt confirm,MEKK2mut confirm,MEKK3 confirm
CCN(CC)CCN(C(=O)c1ccc(CN2CCCCC2)o1)C(C(=O)NC1CCCCC1)c1ccc(F)cc1 (centres undefined),-11,2,98,94,/,/,/
CCOC(=O)c1c(C)n(C)c2ccc(OC(=O)c3ccc([N+](=O)[O-])cc3)cc12,-1,-7,103,138*,102,3,103
N#Cc1sc2nc(C3CC3)cc(-c3ccccc3)c2c1N,0,21,100,131*,104,2,103
COc1cc(/C=C(/NC(=O)c2ccccc2)C(=O)N2CCN(C)CC2)c([N+](=O)[O-])cc1OC,4,-3,105,130*,107,5,103
NNC(=O)/C(=C/c1cccs1)NC(=O)c1ccccc1Cl,-7,-8,90,97,/,/,/
C=Cc1c(C)c2cc3[nH]c(cc4nc(cc5nc(cc1[nH]2)C(C)=C5CCC(=O)O)C(CCC(=O)O)=C4C)c(C)c3C=C,-8,-44,60*[inhibitor],88,69,-13,98
CCc1ccc(S(=O)(=O)NCCc2cn3cccc(C)c3n2)s1,-2,3,99,106,/,/,/
Oc1c(Br)cc(Br)cc1CNn1cnnc1,-1,-9,103,105,/,/,/
COc1ccc(NC(=O)CC(C(=O)O)C(C)c2ccccc2)cc1 (centres undefined),29*,3,160*,108,103,-3,101
Cc1ccc(NC(=O)C(C)SCC(=O)Nc2ccc(F)cc2)cc1S(=O)(=O)N1CCOCC1 (centres undefined),/,-1,/,/,/,/,/
Cc1ccccc1C(=O)N1CCC(C(=O)Nc2ccc(F)cc2)CC1,2,3,100,104,/,/,/
O=C(O)CCCNS(=O)(=O)/C=C/c1ccccc1,3,5,100,103,/,/,/
CCOc1ccc(NC(=O)c2ccc(NC(=O)c3cn4c5c(c(N6CCN(C)CC6)c(F)cc5c3=O)OCC4C)cc2)cc1 (centres undefined),-8,16,70,45*[inhibitor],181,40,85
CCC(=O)Nc1c(-c2ccccc2)c(=O)c2ccccc2n1C,0,-10,99,103,/,/,/
Cc1cccc(NC(=O)c2ccc(S(=O)(=O)C(F)F)cc2)c1C,-1,2,103,137*,109,0,104
COc1ccc(NC(=O)Cc2c(SC)c3ccccc3n2Cc2ccccc2)cc1,1,-11,109,160*,98,-3,100
COc1ccc(C(C(N)=O)c2ncc(C(F)(F)F)cc2Cl)cc1OC (centres undefined),1,-1,102,104,/,/,/
Nc1ccc(S(=O)(=O)Nc2nccc(/C=C/c3ccccc3F)n2)cc1,0,-3,116,134*,95,-3,97
CC1=NN(c2ccc(Cl)cc2)C(=O)/C1=C\c1cccn1-c1ccc(S(N)(=O)=O)cc1,-4,-40,92,85,/,/,/
Cc1nc2c(oc3ccc(Cl)cc32)c(=O)[nH]1,-29,-8,50,49*[inhibitor],97,-1,102
O=C(CN(Cc1ccc(F)cc1)C(=O)c1ccco1)NCc1ccc(F)cc1,-21,-2,0.0*[inhibitor],0.0*[inhibitor],104,10,109
COCC(=O)N(C)c1nnc(-c2cnccn2)s1,-27,5,-1.0*[inhibitor],0.0*[inhibitor],103,1,101
CCNc1ccc(C(=O)OCC(=O)NCc2ccccc2Cl)cc1[N+](=O)[O-],1,2,111,140*,100,-2,102
Cc1occc1C(=O)NNC(=O)c1ccccc1F,0,-4,100,97,/,/,/
